Molecules are shown by their SMILES. Among all 220,000 compounds or so, about 2,000 (0.91%) were called active. About 2% were inconclusive and are not listed. Cut-off read from the data, not from the text of the source: inconclusive = inhibition above about 80% without an active follow-up result; inactive = below that; test concentration not stated here. Only a sample is shown. Potency and affinity values are given separately.

The nature of the assay: M. tuberculosis H37Rv growth inhibitors, H37Rv strain (AID 1626).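 Note: bacteria incubated seven days before Alamar blue readout; 0% = bacteria only wells and 100% = bacteria with antibiotic wells.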 Conditions: active compounds read high, concentration not given here.
One may read the inhibition as the drop in the measured response relative to a control, in per cent. As to `Cc1ccc(S(=O)(=O)NC(=O)Nc2cc(C(C)(C)C)on2)cc1`, the inhibition was -7.06% (inactive).
In the case of `Cc1ccc2cc(CCNC(=O)c3cccc([N+](=O)[O-])c3)c(=O)[nH]c2c1`, the inhibition is 2% (inactive).
Regarding `COc1ccc(CCNC(=O)C2=COCCO2)cc1`, the inhibition was 0.72% (inactive).
Consider `COc1ccc(-c2csc(NC(=O)COC(=O)C3=COCCO3)n2)cc1`, for which the inhibition is 4.53% (inactive).
Turning to `Cc1ccnc2nc(C(=O)Nc3nnc(-c4ccc(Cl)cc4)o3)nn12`, the inhibition was -1.12% (inactive).
As to `COc1ccc2nc(NC(=O)c3ccc4ncsc4c3)sc2c1`, the inhibition is 8.2% (inactive).
Take `COc1ccc(OC)c2sc(NC(=O)C3=COCCO3)nc12`: the inhibition is 6.97% (inactive).
In the case of `CCc1nnc(NC(=O)c2ccc3ncsc3c2)s1`, the inhibition is -18.6% (inactive).
As for `COc1ccc(C)c2sc(NC(=O)C3=COCCO3)nc12`, the figure is 5.95% (inactive); as for `O=C(COc1ccc(Cl)cc1Cl)Nc1nnc(C2=COCCO2)o1`, 1.29% (inactive); as for `COc1ccc(CC2(CO)CCN(Cc3cnn(-c4ccc(F)cc4)c3)CC2)cc1`, -9.12% (inactive).
Turning to `NC(=O)c1ccccc1NS(=O)(=O)c1ccc2c(c1)OCCO2`, the inhibition is -3.34% (inactive).
To `CN1CCN(c2ccc(Cl)cc2NC(=O)c2ccc(S(=O)(=O)N(C)C)cc2)CC1` belongs -2.17% (inactive).
As for `COc1ccc(C(=O)NC(=S)Nc2cccc(NC(=O)c3ccco3)c2)cc1[N+](=O)[O-]`, the figure is 6.53% (inactive); as for `CCCN1C(=O)c2ccccc2NC1c1ccc(OC)c(CSc2ccccn2)c1` (centres undefined), -2.45% (inactive).
Turning to `CCN(CC)S(=O)(=O)c1ccc(/C=C/C(=O)Nc2c(C)n(C)n(-c3ccccc3)c2=O)cc1`, the inhibition is -0.04% (inactive).
For `Cn1c(=O)c([N+](=O)[O-])c(NCCCn2ccnc2)c2ccccc21`, the inhibition was -3.33% (inactive).
Regarding `Cc1ccccc1-n1nnnc1SC(C)C(=O)NC1CCCc2ccccc21` (centres undefined), the inhibition was 10.2% (inactive).
As for `Cc1ccc(C(=O)CSc2nnc(CNc3ccc(C)cc3C)o2)cc1`, the inhibition was -7.6% (inactive).
Consider `O=C(CSc1nnc(CNc2ccc(F)cc2)o1)OC1CCCCC1`, for which the inhibition was 25.5% (inactive).
Turning to `Cn1c(CNc2cccc(Cl)c2)nnc1SCC(=O)OC1CCCCC1`, the inhibition is 62.1% (inactive).
Turning to `Cc1ccc(NCc2nnc(SCC(N)=O)o2)c(C)c1`, the inhibition is -3.32% (inactive).
As for `COC(=O)Nc1ccc(S(=O)(=O)N2CCCCC2C(=O)NCc2ccco2)cc1` (centres undefined), the inhibition was -7.03% (inactive).
For the compound `O=C(COC(=O)CNS(=O)(=O)/C=C/c1ccccc1)NC1CCS(=O)(=O)C1` (centres undefined), the inhibition was -7.59% (inactive).
As for `O=C(COc1ccc(Br)cc1Br)NC(=O)NC1CCCC1`, the figure is 3.86% (inactive).
As for `Cc1ccc(CNc2ccc(N3CCOCC3)c(C(=O)O)c2)s1`, the inhibition was -3.09% (inactive).
Take `COc1cccc(OCC(O)CN2CCC(CN3C(=O)c4cccc5cccc(c45)C3=O)CC2)c1` (centres undefined): the inhibition is -4.13% (inactive).
Regarding `O=C1c2cccc3cccc(c23)C(=O)N1CC1CCN(CC(O)COCc2ccc3c(c2)OCO3)CC1` (centres undefined), the inhibition is 76.5% (inactive).
As for `CCCCN(CCCC)C(=O)c1cc(Cl)ccc1[N+](=O)[O-]`, the figure is 11% (inactive); as for `CCN(CC)C(=O)c1cc([N+](=O)[O-])cc2c1-c1ccc([N+](=O)[O-])cc1C2=C(C#N)C#N`, 23% (inactive).
On to `C=CCNC(=O)C1CC(=O)N(c2ccc(OCC(=O)Nc3ccc(Cl)c(C(F)(F)F)c3)cc2)C1` (centres undefined), for which the inhibition is -8.95% (inactive).
With `Cc1cc(C)c(-c2cc(NC(=O)COC(=O)c3ccc(CO)cc3)n(-c3ccccc3)n2)cc1C`, the inhibition was 4.29% (inactive).
As to `COC(=O)C1CCN(C(=O)COC(=O)Cc2c[nH]c3ccccc23)CC1`, the inhibition was 2.16% (inactive).
Regarding `CC(=O)N1CCN(C(=O)CCc2c[nH]c3ccccc23)CC1`, the inhibition was 3.68% (inactive).
As to `COc1ccc(CNC(=O)COC(=O)CCc2c[nH]c3ccccc23)cc1`, the inhibition is 4.73% (inactive).
As to `COc1ccc(N2CCN(C(=O)CCc3c[nH]c4ccccc34)CC2)cc1`, the inhibition was -4.15% (inactive).
With `COc1ccc(C)cc1NC(=O)CSc1nnc(-c2ccco2)n1Cc1ccco1`, the inhibition was -0.88% (inactive).
Regarding `CC(=O)Nc1sc(N/N=C\c2cccc(Cl)c2)nc1-c1cccs1`, the inhibition is 54.5% (inactive).
To `CCS(=O)(=O)N1CCCC(C(=O)NCCN(C)Cc2ccccc2)C1` (centres undefined) belongs -6.72% (inactive); to `Cc1ccc(C(=O)CSc2ncnc3ccccc23)o1`, 10.6% (inactive).
For the compound `COc1ccc(CCN(Cc2cccs2)S(=O)(=O)c2ccc(C(=O)O)cc2)cc1OC`, the inhibition is -3.72% (inactive).
Take `CSc1nnc(-c2cnccn2)n1Cc1ccccc1`: the inhibition was -1.1% (inactive).
Regarding `CC(C)(C)c1ccc(OCCC(=O)NC2=NCCS2)cc1`, the inhibition is -11.7% (inactive).
With `CCOc1ccc(OCCCC(=O)NC2=NCCS2)cc1`, the inhibition was -1.83% (inactive).
For the compound `COc1cccc(CNC23CC4CC(CC(C4)C2)C3)c1OCc1ccccc1`, the inhibition was 13.5% (inactive).
For the compound `c1ccc(COc2ccccc2CNC23CC4CC(CC(C4)C2)C3)cc1`, the inhibition is 17% (inactive).
For `CS(=O)(=O)N1CCN(C2Cc3ccccc3C2)CC1`, the inhibition is -13.7% (inactive).
In the case of `O=[N+]([O-])c1ccc(O)c(C=Nc2ccc3c(c2)OCCO3)c1`, the inhibition was 77.5% (inactive).
For `O=[N+]([O-])c1ccc(O)c(C=Nc2ccc3c(c2)OCO3)c1`, the inhibition was 8.62% (inactive).
Take `CCN1CCN(c2nc(N)c([N+](=O)[O-])c(Nc3ccc(C)c(C)c3)n2)CC1`: the inhibition is 51.5% (inactive).
As for `Cc1cccc(Nc2nc(N3CCN(C)CC3)nc(N)c2[N+](=O)[O-])c1`, the figure is 16.3% (inactive); as for `N#Cc1ccccc1Cn1c(=O)n(Cc2ccc(C(=O)NCc3ccco3)cc2)c(=O)c2sccc21`, -3.31% (inactive); as for `CN1C(=O)C(O)(CC(=O)c2ccncc2)c2ccccc21` (centres undefined), 3.47% (inactive).
Take `C/C(CC1(O)C(=O)N(C)c2ccccc21)=N\O` (centres undefined): the inhibition is -3.6% (inactive).
For `COc1cc(OC)c(N(C)C(=O)CCNC(=O)Cn2cnc3ccccc3c2=O)cc1Cl`, the inhibition was -0.76% (inactive).
As to `NC(=NC(=O)c1ccc(Cl)cc1)N1N=CCC1c1ccccc1` (centres undefined), the inhibition was 11.8% (inactive).
Take `COc1ccc(C2c3ccc(O)cc3Oc3ncn(CCN4CCOCC4)c(=N)c32)cc1` (centres undefined): the inhibition is -0.84% (inactive).
As for `O=C(Nc1cn(-c2ccccc2)nc1-c1ccc(Cl)cc1)c1ccccc1`, the inhibition is 9.57% (inactive).
Turning to `CC(=O)Nc1cn(-c2ccccc2)nc1-c1ccccc1`, the inhibition is -0.45% (inactive).
For the compound `Cc1ccc(-c2nn(-c3ccccc3)cc2NC(=O)c2ccccc2)cc1`, the inhibition was -0.55% (inactive).
As to `O=C(CCl)Nc1cn(-c2ccccc2)nc1-c1ccc(F)cc1`, the inhibition is 61.8% (inactive).
As for `CNC(=S)N1CCc2ccccc2C1`, the figure is 3.08% (inactive); as for `COc1ccc(NC(=O)C(NC(=O)CNC(C)=O)c2ccc(C)cc2)cc1` (centres undefined), -6.91% (inactive); as for `O=C(CCN1C(=O)c2ccccc2C1=O)NC(=S)Nc1ccccc1Cl`, 9.27% (inactive).
For `Oc1[nH]c2ccccc2c1C=Nc1ccc2c(c1)OCCO2`, the inhibition is 6.37% (inactive).
As for `O=C(NCCCn1ccnc1)c1nn2c(C(F)(F)F)cc(-c3ccccc3)nc2c1Cl`, the inhibition is -4.76% (inactive).
For the compound `O=C(NCCCn1ccnc1)c1cc2nc(-c3ccc(Br)cc3)cc(C(F)(F)F)n2n1`, the inhibition is 6.06% (inactive).
To `O=C(O)COCC(=O)Nc1ccccc1-c1ccccc1` belongs -0.81% (inactive).
Consider `COc1ccc(CN(C)Cc2nc3scc(-c4ccccc4)c3c(=O)[nH]2)cc1OC`, for which the inhibition is 3.92% (inactive).
As to `COC(=O)N1CCN(c2ccc(Cl)c(Cl)c2)CC1`, the inhibition was -4.81% (inactive).
Regarding `CCOC(=O)N1CCN(c2ccc(Cl)c(Cl)c2)CC1`, the inhibition was 6.01% (inactive).
To `O=S1(=O)CCN(CCc2c[nH]c3ccccc23)CC1` belongs 3.01% (inactive).
As for `N#Cc1ccc(C(=O)Nc2nnc(-c3ccccn3)o2)cc1`, the figure is 1.74% (inactive).
Take `CCC(=O)Nc1nnc(-c2ccccn2)o1`: the inhibition was 5.88% (inactive).
Turning to `O=C(CCc1ccccc1)Nc1nnc(-c2ccccn2)o1`, the inhibition was -4.88% (inactive).
For the compound `O=C(Nc1nnc(-c2ccncc2)o1)c1cccc(N2C(=O)CCC2=O)c1`, the inhibition is -4.89% (inactive).
As for `COC(=O)c1ccc(C(=O)Nc2nnc(-c3cccnc3)o2)cc1`, the inhibition was -5.5% (inactive).
Take `CC(=O)Nc1nnc(-c2ccccn2)o1`: the inhibition was -3.3% (inactive).
Consider `Cc1nnsc1C(=O)N(Cc1ccccc1)C(C)C`, for which the inhibition was -4.27% (inactive).
With `Cc1ccc(CNC(=O)C2CC(c3cccc(F)c3)=NO2)cc1` (centres undefined), the inhibition is 9.15% (inactive).
For `OC(C#CCN1CCOCC1)(c1ccccc1)C1CCCC1` (centres undefined), the inhibition is 2.94% (inactive).
For `Cc1ccc(C(=O)CSc2nnc(COc3cccc(C)c3)o2)cc1`, the inhibition was -2.67% (inactive).
Take `CCOC(=O)CSc1nnc(COc2cccc(C)c2)o1`: the inhibition is -4.7% (inactive).
For the compound `Cc1ccc(C(=O)CSc2nnc(COc3cc(C)cc(C)c3)o2)cc1`, the inhibition is -3.69% (inactive).
On to `CC1CCCCC1NC(=O)CSc1nnc(COc2ccccc2Cl)o1` (centres undefined), for which the inhibition was -2.14% (inactive).
With `Cc1cc(C)nc(SCc2nnc(SCC(=O)OC3CCCCC3)o2)n1`, the inhibition was 48.1% (inactive).
Regarding `O=C(CSc1nnc(COc2ccccc2Cl)o1)NC(=O)NC1CCCC1`, the inhibition was 5.08% (inactive).
To `CCn1cc(C(=O)OCC(=O)Nc2c(C)cccc2C)c(=O)c2ccc(C)nc21` belongs 0.89% (inactive); to `Cc1ccccc1CSCCNC(=O)CCSc1ccccc1`, -2.07% (inactive).
Regarding `CCOC(=O)c1ccc(NC(=O)CSc2nnc(COc3ccccc3OC)n2CC)cc1`, the inhibition was 6.35% (inactive).
Consider `CCc1cccc(CC)c1NC(=O)c1ccccc1CCc1ccccc1`, for which the inhibition is 2.03% (inactive).
To `COC(c1ccccc1)c1nnc(CCC(=O)N(C)CCc2ccccc2)o1` (centres undefined) belongs -1.5% (inactive).
As to `O=C(CCn1cnc2ccccc2c1=O)Nc1nc(-c2ccc(Br)cc2)cs1`, the inhibition is -1.09% (inactive).
With `COc1ccc(/C=C2/N=C(SCC(=O)Nc3cc(C)on3)N(c3ccccc3)C2=O)cc1`, the inhibition is 2.4% (inactive).

These data come from PubChem BioAssay AID1626 (SRMLSC, 2009).
